Laboratory results as given in article PMC11006913.
Changes are numbered by the printed parent chain.

These sequences were tested against ALX4 (Homo sapiens, UniProt Q9H161 200-286) (assay: PBM; 200 nM protein, PBS). Details: dsDNA, one strand shown.
Sequence of ALX4 (Homo sapiens, UniProt Q9H161 200-286) (Q9H161 200-286): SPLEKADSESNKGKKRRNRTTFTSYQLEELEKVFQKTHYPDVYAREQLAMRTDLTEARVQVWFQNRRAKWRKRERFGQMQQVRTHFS
GCTCAAGC was tested, and the binding signal was 8.08 upbm affinity estimate (log intensity, higher = more binding, comparable within an allelic series). AATTAAAG was tested, and the binding signal was 13.6 upbm affinity estimate (log intensity, higher = more binding, comparable within an allelic series). In the case of CCTGCGAG, the binding signal is reported as 7.97 upbm affinity estimate (log intensity, higher = more binding, comparable within an allelic series). In the case of ATTGGTGA, the binding signal is reported as 10.4 upbm affinity estimate (log intensity, higher = more binding, comparable within an allelic series). With AGGAGCCC the binding signal was 7.99 upbm affinity estimate (log intensity, higher = more binding, comparable within an allelic series). In the case of AATTTATC, the binding signal is reported as 12 upbm affinity estimate (log intensity, higher = more binding, comparable within an allelic series). In the case of CTATAATA, the binding signal is reported as 11.6 upbm affinity estimate (log intensity, higher = more binding, comparable within an allelic series). CCGCAGAC was tested, and the binding signal was 8.08 upbm affinity estimate (log intensity, higher = more binding, comparable within an allelic series). With AAATTAGT the binding signal was 13.5 upbm affinity estimate (log intensity, higher = more binding, comparable within an allelic series). With GAGGACTC the binding signal was 8.06 upbm affinity estimate (log intensity, higher = more binding, comparable within an allelic series). With AGGAGGCG the binding signal was 8.14 upbm affinity estimate (log intensity, higher = more binding, comparable within an allelic series). For TGCCAGCA, the binding signal was 8.19 upbm affinity estimate (log intensity, higher = more binding, comparable within an allelic series). With ACGGAGGC the binding signal was 8.04 upbm affinity estimate (log intensity, higher = more binding, comparable within an allelic series). With GAGAGCGC the binding signal was 7.97 upbm affinity estimate (log intensity, higher = more binding, comparable within an allelic series). For GACCGTCC, the binding signal was 8.08 upbm affinity estimate (log intensity, higher = more binding, comparable within an allelic series). With CGGGCCTC the binding signal was 8.16 upbm affinity estimate (log intensity, higher = more binding, comparable within an allelic series). With CCGTCTAG the binding signal was 7.85 upbm affinity estimate (log intensity, higher = more binding, comparable within an allelic series). CGTGGAGC was tested, and the binding signal was 8.15 upbm affinity estimate (log intensity, higher = more binding, comparable within an allelic series). For ACCCTCGG, the binding signal was 8.1 upbm affinity estimate (log intensity, higher = more binding, comparable within an allelic series). With GAGGCACC the binding signal was 8.21 upbm affinity estimate (log intensity, higher = more binding, comparable within an allelic series). For CACAGCTC, the binding signal was 7.95 upbm affinity estimate (log intensity, higher = more binding, comparable within an allelic series). With AATTTTCA the binding signal was 11.5 upbm affinity estimate (log intensity, higher = more binding, comparable within an allelic series). GACTGGAC was tested, and the binding signal was 7.98 upbm affinity estimate (log intensity, higher = more binding, comparable within an allelic series). ACTTACCG was tested, and the binding signal was 9.9 upbm affinity estimate (log intensity, higher = more binding, comparable within an allelic series). With CCACATGG the binding signal was 8.13 upbm affinity estimate (log intensity, higher = more binding, comparable within an allelic series). In the case of TCAATGAA, the binding signal is reported as 10.1 upbm affinity estimate (log intensity, higher = more binding, comparable within an allelic series). With AAGTAATT the binding signal was 13 upbm affinity estimate (log intensity, higher = more binding, comparable within an allelic series).

The sequences below were run against T1, PAX4 (Homo sapiens, UniProt O43316 9-242, R200K) (assay: PBM; 200 nM protein, PBS). Details: dsDNA, one strand shown.
T1 sequence: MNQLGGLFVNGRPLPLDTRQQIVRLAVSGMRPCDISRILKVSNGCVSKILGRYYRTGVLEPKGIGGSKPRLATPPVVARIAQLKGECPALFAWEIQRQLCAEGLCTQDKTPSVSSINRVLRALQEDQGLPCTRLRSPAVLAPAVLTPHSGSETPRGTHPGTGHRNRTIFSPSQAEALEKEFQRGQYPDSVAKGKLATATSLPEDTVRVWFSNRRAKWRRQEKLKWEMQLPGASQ
For AAGGGGGA, the binding signal was 9.21 upbm affinity estimate (log intensity, higher = more binding, comparable within an allelic series). For ATAATTTG, the binding signal was 11.6 upbm affinity estimate (log intensity, higher = more binding, comparable within an allelic series). For GCTGCAGC, the binding signal was 9.33 upbm affinity estimate (log intensity, higher = more binding, comparable within an allelic series). With AGTCCGGC the binding signal was 9.22 upbm affinity estimate (log intensity, higher = more binding, comparable within an allelic series). CAGCCCGC was tested, and the binding signal was 9.17 upbm affinity estimate (log intensity, higher = more binding, comparable within an allelic series). For CAGCCGGC, the binding signal was 9.11 upbm affinity estimate (log intensity, higher = more binding, comparable within an allelic series). With AATTATGT the binding signal was 11.6 upbm affinity estimate (log intensity, higher = more binding, comparable within an allelic series). In the case of GTCTTAAA, the binding signal is reported as 10.3 upbm affinity estimate (log intensity, higher = more binding, comparable within an allelic series). With ATAGAGAT the binding signal was 10.5 upbm affinity estimate (log intensity, higher = more binding, comparable within an allelic series). CATATTAA was tested, and the binding signal was 11.8 upbm affinity estimate (log intensity, higher = more binding, comparable within an allelic series). For AATTAGAA, the binding signal was 11.6 upbm affinity estimate (log intensity, higher = more binding, comparable within an allelic series). CAGCGTAA was tested, and the binding signal was 10.6 upbm affinity estimate (log intensity, higher = more binding, comparable within an allelic series).

These sequences were tested against PRRX1 (Homo sapiens, UniProt P54821 80-166, F113S) (assay: PBM; 200 nM protein, PBS). Details: dsDNA, one strand shown.
Sequence of PRRX1 (P54821 80-166 F113S): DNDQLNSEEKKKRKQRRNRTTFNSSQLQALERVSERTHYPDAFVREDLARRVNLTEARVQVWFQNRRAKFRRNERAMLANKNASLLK
For ATAATTTG, the binding signal was 10.9 upbm affinity estimate (log intensity, higher = more binding, comparable within an allelic series). For GCTGCAGC, the binding signal was 9.31 upbm affinity estimate (log intensity, higher = more binding, comparable within an allelic series). In the case of CAGCCGGC, the binding signal is reported as 9.15 upbm affinity estimate (log intensity, higher = more binding, comparable within an allelic series). For AATTATGT, the binding signal was 11 upbm affinity estimate (log intensity, higher = more binding, comparable within an allelic series). With AATTAGAA the binding signal was 11.1 upbm affinity estimate (log intensity, higher = more binding, comparable within an allelic series).

The sequences below were run against T2, PAX4 (Homo sapiens, UniProt O43316 9-242) (assay: PBM; 200 nM protein, PBS). Details: dsDNA, one strand shown.
T2 sequence: T1 sequence with K192R
In the case of AAGGGGGA, the binding signal is reported as 9.23 upbm affinity estimate (log intensity, higher = more binding, comparable within an allelic series). ATAATTTG was tested, and the binding signal was 12.1 upbm affinity estimate (log intensity, higher = more binding, comparable within an allelic series). For GCTGCAGC, the binding signal was 9.16 upbm affinity estimate (log intensity, higher = more binding, comparable within an allelic series). For AGTCCGGC, the binding signal was 9.22 upbm affinity estimate (log intensity, higher = more binding, comparable within an allelic series). For CAGCCCGC, the binding signal was 9.23 upbm affinity estimate (log intensity, higher = more binding, comparable within an allelic series). For CAGCCGGC, the binding signal was 9.27 upbm affinity estimate (log intensity, higher = more binding, comparable within an allelic series). AATTATGT was tested, and the binding signal was 12.1 upbm affinity estimate (log intensity, higher = more binding, comparable within an allelic series). In the case of GTCTTAAA, the binding signal is reported as 10.4 upbm affinity estimate (log intensity, higher = more binding, comparable within an allelic series). ATAGAGAT was tested, and the binding signal was 10.6 upbm affinity estimate (log intensity, higher = more binding, comparable within an allelic series). For CATATTAA, the binding signal was 12.1 upbm affinity estimate (log intensity, higher = more binding, comparable within an allelic series). In the case of AATTAGAA, the binding signal is reported as 12.1 upbm affinity estimate (log intensity, higher = more binding, comparable within an allelic series). In the case of CAGCGTAA, the binding signal is reported as 10.8 upbm affinity estimate (log intensity, higher = more binding, comparable within an allelic series).

What follows are sequences tested against HOXB6 (Homo sapiens, UniProt P17509 132-218, K202E) (assay: PBM; 200 nM protein, PBS). Details: dsDNA, one strand shown.
Sequence of HOXB6 (P17509 132-218 K202E): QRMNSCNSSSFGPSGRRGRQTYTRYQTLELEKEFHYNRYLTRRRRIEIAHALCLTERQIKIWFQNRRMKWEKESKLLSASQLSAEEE
For AAGGGGGA, the binding signal was 8.87 upbm affinity estimate (log intensity, higher = more binding, comparable within an allelic series). In the case of AGTCCGGC, the binding signal is reported as 8.99 upbm affinity estimate (log intensity, higher = more binding, comparable within an allelic series). CAGCCCGC was tested, and the binding signal was 9 upbm affinity estimate (log intensity, higher = more binding, comparable within an allelic series). With CATATTAA the binding signal was 10 upbm affinity estimate (log intensity, higher = more binding, comparable within an allelic series).

Each sequence was assayed against ALX4 (Homo sapiens, UniProt Q9H161 200-286, Q225E) (assay: PBM; 200 nM protein, PBS). Details: dsDNA, one strand shown.
Sequence of ALX4 (Homo sapiens, UniProt Q9H161 200-286, Q225E) (Q9H161 200-286 Q225E): as the sequence (Q9H161 200-286) above, with Q26E counted along it
In the case of GCTCAAGC, the binding signal is reported as 8.25 upbm affinity estimate (log intensity, higher = more binding, comparable within an allelic series). In the case of AATTAAAG, the binding signal is reported as 12.8 upbm affinity estimate (log intensity, higher = more binding, comparable within an allelic series). With CCTGCGAG the binding signal was 7.97 upbm affinity estimate (log intensity, higher = more binding, comparable within an allelic series). For ATTGGTGA, the binding signal was 9.78 upbm affinity estimate (log intensity, higher = more binding, comparable within an allelic series). With AGGAGCCC the binding signal was 8.19 upbm affinity estimate (log intensity, higher = more binding, comparable within an allelic series). For AATTTATC, the binding signal was 11.1 upbm affinity estimate (log intensity, higher = more binding, comparable within an allelic series). CTATAATA was tested, and the binding signal was 10.8 upbm affinity estimate (log intensity, higher = more binding, comparable within an allelic series). With CCGCAGAC the binding signal was 8.21 upbm affinity estimate (log intensity, higher = more binding, comparable within an allelic series). For AAATTAGT, the binding signal was 12.5 upbm affinity estimate (log intensity, higher = more binding, comparable within an allelic series). In the case of GAGGACTC, the binding signal is reported as 8.19 upbm affinity estimate (log intensity, higher = more binding, comparable within an allelic series). For AGGAGGCG, the binding signal was 8.12 upbm affinity estimate (log intensity, higher = more binding, comparable within an allelic series). With TGCCAGCA the binding signal was 8.28 upbm affinity estimate (log intensity, higher = more binding, comparable within an allelic series). With ACGGAGGC the binding signal was 8.29 upbm affinity estimate (log intensity, higher = more binding, comparable within an allelic series). For GAGAGCGC, the binding signal was 8.13 upbm affinity estimate (log intensity, higher = more binding, comparable within an allelic series). GACCGTCC was tested, and the binding signal was 8.15 upbm affinity estimate (log intensity, higher = more binding, comparable within an allelic series). For CGGGCCTC, the binding signal was 8.25 upbm affinity estimate (log intensity, higher = more binding, comparable within an allelic series). In the case of CCGTCTAG, the binding signal is reported as 8.02 upbm affinity estimate (log intensity, higher = more binding, comparable within an allelic series). With CGTGGAGC the binding signal was 8.37 upbm affinity estimate (log intensity, higher = more binding, comparable within an allelic series). With ACCCTCGG the binding signal was 8.11 upbm affinity estimate (log intensity, higher = more binding, comparable within an allelic series). In the case of GAGGCACC, the binding signal is reported as 8.22 upbm affinity estimate (log intensity, higher = more binding, comparable within an allelic series). In the case of CACAGCTC, the binding signal is reported as 8.26 upbm affinity estimate (log intensity, higher = more binding, comparable within an allelic series). For AATTTTCA, the binding signal was 10.4 upbm affinity estimate (log intensity, higher = more binding, comparable within an allelic series). With GACTGGAC the binding signal was 8.14 upbm affinity estimate (log intensity, higher = more binding, comparable within an allelic series). In the case of ACTTACCG, the binding signal is reported as 9.28 upbm affinity estimate (log intensity, higher = more binding, comparable within an allelic series). With CCACATGG the binding signal was 8.32 upbm affinity estimate (log intensity, higher = more binding, comparable within an allelic series). For TCAATGAA, the binding signal was 9.63 upbm affinity estimate (log intensity, higher = more binding, comparable within an allelic series).
